# Test results taken from PubChem BioAssay (NCATS).
# Several values for one entry are separate records, joined by “and”; a condition that tells them apart may be missing. Equal entries are not always repeated. Results filed as inconclusive are left out. Entries that show only a call come without a potency. Values without a mark were called inactive. Activity calls are given as the source filed them. Calls come from the whole dose curve; as a rule, active = well fitted inhibition curve with a large enough effect; inconclusive = small, poorly fitted or top-dose-only effect; inactive = flat fitted curve, though single readings scatter.
# Key:
# CRL-7250 = normal cell line; assay: Cytotoxic Profiling of Annotated Libraries Using Quantitative High-Throughput Screening (AID 1296008); conditions: Five cell lines viability, CellTiter-Glo ATP luminescence, 48-72 h; max response: active compounds read low; note: potency is the fitted concentration of half-maximal effect
# Procedure, shortened: (§1)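 Cells exposed to compounds for 48 or 72 hr at 37 degrees Celsius. Viability read as ATP-coupled luminescence with CellTiter-Glo after 10 min at room temperature.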
# HEK293 = assay: as above; conditions: Five cell lines viability, CellTiter-Glo ATP luminescence, 48-72 h; max response: active compounds read low
# Procedure, shortened: as §1
# HaCat [1] = assay: as above; conditions: Five cell lines viability, CellTiter-Glo ATP luminescence, 48-72 h; max response: active compounds read low
# Procedure, shortened: as §1
# KB-3-1 = assay: as above; conditions: Five cell lines viability, CellTiter-Glo ATP luminescence, 48-72 h; max response: active compounds read low
# Procedure, shortened: as §1
# NIH3T3 = assay: as above; conditions: Five cell lines viability, CellTiter-Glo ATP luminescence, 48-72 h; max response: active compounds read low
# Procedure, shortened: as §1
# HACAT [2] = assay: qHTS assay to identify novel small-molecules to repurpose for Merkel cell carcinoma treatment (AID 1296009); conditions: MCC and control cell lines, CellTiter-Glo viability, 72 h
# Procedure, shortened: (§2)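 Cells were treated for 72 hr at 37 degree celsius with compounds in 8- or 11-point dose response. Viability was read by CellTiter-Glo luminescence, normalized to no-cell (cytotoxicity) and DMSO controls.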
# HEK293T = assay: as above; conditions: MCC and control cell lines, CellTiter-Glo viability, 72 h; at 44.8 µM (top of the series) unless noted
# Procedure, shortened: as §2
# MCC-13 = assay: as above; conditions: MCC and control cell lines, CellTiter-Glo viability, 72 h; series mostly up to 46 µM
# Procedure, shortened: as §2
# [3] = at 44.8 µM (top of the series) unless noted
# Note: nearly all actives have a fitted effect of over 60% in size.
smiles,measurement,setting,value
C[C@H](CCC(=O)O)[C@H]1CC[C@H]2[C@H]3[C@@H](CC[C@]12C)[C@@]1(C)CC[C@@H](O)C[C@H]1C[C@@H]3O,max response,CRL-7250,-2.21%
same,outcome,HEK293,inactive
same,outcome,HaCat [1],inactive
same,max response,KB-3-1,0.163%
same,max response,NIH3T3,-1.17%
same,outcome,HACAT [2]; [3],inactive
same,outcome,HEK293T,inactive
same,Potency,MCC-13,inactive
OC[C@H]1O[C@@H](Oc2ccc(O)cc2)[C@H](O)[C@@H](O)[C@H]1O,max response,CRL-7250,-2.9%
same,max response,HEK293,3.31%
same,outcome,HaCat [1],inactive
same,outcome,KB-3-1,inactive
same,outcome,NIH3T3,inactive
same,outcome,HACAT [2]; [3],inactive
same,Potency,MCC-13,inactive
CN(CC=CC#CC(C)(C)C)Cc1cccc2ccccc12,max response,CRL-7250,1.65%
same,outcome,HEK293,inactive
same,outcome,HaCat [1],inactive
same,max response,KB-3-1,4.31%
same,max response,NIH3T3,-1.72%
same,outcome,HACAT [2]; [3],inactive
same,outcome,HEK293T,inactive
same,Potency,MCC-13,inactive
Cc1ccc2c(=O)c3cccc(CC(=O)O)c3oc2c1C,max response,CRL-7250,-6.92%
same,outcome,HEK293,inactive
same,max response,HaCat [1],-14.4%
same,outcome,KB-3-1,inactive
same,outcome,NIH3T3,inactive
same,outcome,HEK293T,inactive
same,Potency,MCC-13,inactive
CCOC(=O)[C@H](CCc1ccccc1)N[C@@H](C)C(=O)N1CCCC1C(=O)O (stereo partly specified),max response,CRL-7250,3.69%
same,outcome,HEK293,inactive
same,outcome,HaCat [1],inactive
same,max response,KB-3-1,2.47%
same,outcome,NIH3T3,inactive
same,outcome,HACAT [2]; [3],inactive
same,outcome,HEK293T,inactive
same,Potency,MCC-13,inactive
COc1cc2ncn(-c3cc(OCc4ccccc4S(C)(=O)=O)c(C#N)s3)c2cc1OC,max response,CRL-7250,0.002%
same,max response,HEK293,-13.3%
same,outcome,HaCat [1],inactive
same,max response,KB-3-1,-2.12%
same,max response,NIH3T3,-0.819%
same,outcome,HACAT [2]; [3],inactive
same,Potency,MCC-13,inactive
O=c1[nH]nc(OCCCc2ccc(Cl)cc2)c(NCc2cccnc2)c1Br,Potency,CRL-7250,6.51 µM (active)
same,Potency,HEK293,3.32 µM (active) and 7.31 µM (active)
same,Potency,HaCat [1],20.9 µM (active)
same,max response,KB-3-1,3.09%
same,max response,NIH3T3,1.68% and -21.7%
O=C1C(c2c(O)[nH]c3ccccc23)=Nc2ccccc21,outcome,CRL-7250,inactive
same,max response,HEK293,-1.42%
same,outcome,HaCat [1],inactive
same,outcome,KB-3-1,inactive
same,max response,NIH3T3,2.3%
same,outcome,NIH3T3,inactive
same,outcome,HACAT [2]; at 17.4 µM (top of the series),inactive
same,outcome,HACAT [2]; at 44.8 µM (top of the series),inactive
same,Potency,MCC-13,inactive
CN[C@@H]1[C@@H](O)[C@@H](O[C@@H]2[C@@H](O)[C@H](O[C@H]3O[C@H](CN)[C@@H](O)[C@H](O)[C@@H]3O)[C@@H](N)C[C@@H]2NC(=O)[C@@H](O)CN)OC[C@]1(C)O,outcome,CRL-7250,inactive
same,max response,HEK293,3.66%
same,outcome,HaCat [1],inactive
same,max response,KB-3-1,1.73%
same,outcome,NIH3T3,inactive
same,outcome,HACAT [2]; [3],inactive
same,Potency,MCC-13,inactive
COc1cc([C@H]2Oc3cc([C@H]4Oc5cc(O)cc(O)c5C(=O)[C@H]4O)ccc3O[C@H]2CO)ccc1O,outcome,CRL-7250,inactive
same,max response,HEK293,-13.7%
same,outcome,HaCat [1],inactive
same,max response,KB-3-1,-0.459%
same,max response,NIH3T3,0.0248%
same,outcome,HACAT [2]; [3],inactive
same,Potency,MCC-13,inactive
NC(N)=Nc1nc(CSCCC(N)=NS(N)(=O)=O)cs1,max response,CRL-7250,-0.357%
same,max response,HEK293,-1.73%
same,outcome,HaCat [1],inactive
same,max response,KB-3-1,6.28%
same,outcome,NIH3T3,inactive
same,outcome,HACAT [2]; [3],inactive
same,Potency,MCC-13,inactive
O=C(NCCCCN1CCOCC1)c1cc2ccccc2o1,max response,CRL-7250,-1.43%
same,max response,HEK293,-14.9%
same,outcome,HaCat [1],inactive
same,outcome,KB-3-1,inactive
same,max response,NIH3T3,3.06%
same,outcome,HACAT [2]; [3],inactive
same,Potency,MCC-13,inactive
CC=C(C(=CC)c1ccc(O)cc1)c1ccc(O)cc1,max response,CRL-7250,-2.03%
same,max response,HEK293,-14%
same,outcome,HaCat [1],inactive
same,max response,KB-3-1,-8.73%
same,max response,NIH3T3,-13.5%
same,outcome,HACAT [2]; [3],inactive
same,Potency,MCC-13,inactive
CC(C)(CO)[C@@H](O)C(=O)NCCC(=O)O,max response,CRL-7250,0.71%
same,outcome,HEK293,inactive
same,outcome,HaCat [1],inactive
same,max response,KB-3-1,1.6% and 8.68%
same,max response,NIH3T3,-2.4%
same,outcome,HACAT [2]; [3],inactive
same,outcome,HEK293T,inactive
same,Potency,MCC-13,inactive
Nc1[nH]nc2nnc(-c3c(-c4ccccc4)nn4ccccc34)cc12,outcome,CRL-7250,inactive
same,max response,HEK293,2.02% and -4.98%
same,outcome,HaCat [1],inactive
same,outcome,KB-3-1,inactive
same,outcome,NIH3T3,inactive
same,outcome,HACAT [2]; [3],inactive
same,Potency,MCC-13,inactive
CC1(C)[C@H]2CC[C@]3(C)[C@@H](C(=O)C=C4[C@@H]5C[C@@](C)(C(=O)O)CC[C@]5(C)CC[C@]43C)[C@@]2(C)CC[C@@H]1O,outcome,CRL-7250,inactive
same,max response,HEK293,-1.55%
same,outcome,HaCat [1],inactive
same,max response,KB-3-1,1.07%
same,max response,NIH3T3,-8.32%
same,outcome,HACAT [2]; [3],inactive
same,Potency,MCC-13,inactive
C=C1c2cccc(O)c2C(O)=C2C(=O)[C@@]3(O)C(O)=C(C(N)=O)C(=O)[C@@H](N(C)C)[C@@H]3[C@@H](O)[C@H]12,max response,CRL-7250,-8.75%
same,max response,HEK293,0.32%
same,outcome,HaCat [1],inactive
same,max response,KB-3-1,1.29%
same,max response,NIH3T3,-2.7%
same,outcome,HACAT [2]; [3],inactive
same,Potency,MCC-13,inactive
COc1ccc(-c2cc(=O)c3c(O)cc(O[C@@H]4O[C@H](CO[C@@H]5O[C@@H](C)[C@H](O)[C@@H](O)[C@@H]5O)[C@@H](O)[C@H](O)[C@@H]4O)cc3o2)cc1O,max response,CRL-7250,-4.94%
same,outcome,HEK293,inactive
same,outcome,HaCat [1],inactive
same,max response,KB-3-1,-0.879%
same,outcome,NIH3T3,inactive
same,outcome,HACAT [2]; [3],inactive
same,outcome,HEK293T,inactive
same,Potency,MCC-13,inactive
